# An excerpt weighted towards active compounds, which were near 3% of everything screened.
# BCR signal inh – inhibitors of chronic active B-cell receptor signaling. ABC-DLBCL IkBa-CBG/CBR reporter, luminescence ratio, 4 h. Potency, µM (highest dose often 46.1 µM), without a hit: at the highest dose activity change, negative = inhibition, hits mostly inhibitors. 340,000 compounds, 0.05% hits. AID 493014; active means well fitted inhibition curve with a large enough effect in the signal ratio, with a control signal flat, not every such curve was filed as active; inconclusive means small, poorly fitted or top-dose-only effect, or effect the other way, or a change in a side signal; the % refers to the signal ratio;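 further: potency means the concentration at half of the fitted maximal effect; plate controls were basal doxycycline-induced cells for no effect and cells given 10 µM MG132 for full effect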
#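 TMD8 ABC-DLBCL cells carrying doxycycline-inducible green luciferase fused to IkappaBalpha plus unfused red luciferase were exposed to compounds (up to 46 uM) for 4 hrs at 37C. Activity came from the overlap-corrected green/red luminescence ratio.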
# ClpP mod – qHTS Assay for Activators of ClpP; ATP-dependent Clp protease proteolytic subunit (Bacillus subtilis (strain 168)), P80244; purified B. subtilis ClpP, FRET peptide cleavage, 20 min; Potency, µM (highest dose often 57.5 µM), inactives show top-dose activity change, negative = active; 340,000 compounds, 1.9% hits; AID 651965, 2013; active means well fitted falling curve with a large enough effect; inconclusive means small, poorly fitted or top-dose-only effect; inactive means no such curve, though single readings can be large or run the other way; further: potency means the concentration at half of the fitted maximal effect; the source files actives as falling curves though it sought activators and does not explain the sign; nearly all actives have a fitted effect of over 65% in size
#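 Buffer: 100 mM Tris/HCl pH8, 100 mM KCl, 0.05% low protease BSA, 2.5% glycerol, 0.01% Tween-20. ClpP 10 microg/mL final; 20 min RT; delta FRET normalized to ADEP and DMSO controls.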
# hERG WT inh – blocks the wildtype human KCNH2 potassium channel; U2OS, BacMam KCNH2, thallium flux FluxOr; active compounds read low; activity change, % at 1.84 µM; Q12809; 340,000 compounds, 0.37% hits;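 active means maximum activity change below -70%; inconclusive means maximum activity change between -70% and -50%; inactive means maximum activity change above -50%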; further: on the % scale 0 is the no-effect control and ±100 the full control effect
# Target sequence (Q12809 whole entry, looked up): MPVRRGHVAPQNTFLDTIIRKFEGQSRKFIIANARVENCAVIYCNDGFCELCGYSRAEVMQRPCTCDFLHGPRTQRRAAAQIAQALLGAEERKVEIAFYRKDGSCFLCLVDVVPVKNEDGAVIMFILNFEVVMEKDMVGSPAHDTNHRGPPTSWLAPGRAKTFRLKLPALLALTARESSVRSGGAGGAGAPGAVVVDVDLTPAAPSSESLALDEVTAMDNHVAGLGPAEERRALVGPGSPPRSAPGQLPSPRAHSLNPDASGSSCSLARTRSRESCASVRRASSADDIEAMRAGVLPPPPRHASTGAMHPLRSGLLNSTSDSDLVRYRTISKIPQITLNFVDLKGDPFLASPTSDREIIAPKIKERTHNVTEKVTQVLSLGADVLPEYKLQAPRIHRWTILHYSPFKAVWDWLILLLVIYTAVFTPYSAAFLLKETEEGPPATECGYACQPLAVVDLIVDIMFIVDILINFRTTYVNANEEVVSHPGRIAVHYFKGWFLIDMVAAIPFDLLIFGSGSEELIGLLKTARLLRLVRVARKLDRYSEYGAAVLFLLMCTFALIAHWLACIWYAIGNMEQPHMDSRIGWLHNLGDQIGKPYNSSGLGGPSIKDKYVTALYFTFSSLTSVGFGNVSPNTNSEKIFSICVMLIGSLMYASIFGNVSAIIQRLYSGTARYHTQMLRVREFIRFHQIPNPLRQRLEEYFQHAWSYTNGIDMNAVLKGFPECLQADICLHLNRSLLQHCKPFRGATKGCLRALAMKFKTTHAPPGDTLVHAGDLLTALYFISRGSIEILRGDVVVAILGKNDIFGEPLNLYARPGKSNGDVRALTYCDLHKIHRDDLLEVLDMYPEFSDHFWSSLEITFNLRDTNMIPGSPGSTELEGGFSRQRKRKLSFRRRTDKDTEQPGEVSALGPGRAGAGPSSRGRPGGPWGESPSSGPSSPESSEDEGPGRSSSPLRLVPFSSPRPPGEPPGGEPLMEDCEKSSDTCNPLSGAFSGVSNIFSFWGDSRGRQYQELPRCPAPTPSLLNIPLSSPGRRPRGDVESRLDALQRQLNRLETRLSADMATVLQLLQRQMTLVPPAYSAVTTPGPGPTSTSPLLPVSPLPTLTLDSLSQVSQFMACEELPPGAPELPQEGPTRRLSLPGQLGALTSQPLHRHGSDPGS
#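 U2OS cells were transduced with wild-type KCNH2 virus (2.03 x 10^8 / mL) for 4 h at room temperature, then cultured overnight at 37 C. Thallium flux was read with FluxOr dye. Rate constants were normalized to DMSO controls.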
# LDHA inh – LDHA (human) enzyme inhibition | AID 1347041 | activity change, % (values are at about 110 or 230 µM) | purified LDHA, NADH/diaphorase-resazurin fluorescence; active compounds read low | P00338 | 480,000 compounds, 0.15% hits; in the data active means activity change below about -30%; inconclusive means mostly about -25% to -30%;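 further: plate controls were DMSO wells for no effect and wells without enzyme for full effect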
#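 Enzyme activity of human lactate dehydrogenase 5 (2 nM; 0.06 mM NADH, 0.2 mM pyruvate, 5 min, RT) is measured via a resazurin/diaphorase fluorescence readout of residual NADH.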
# 12-LOX inh – ALOX12 (human) lipoxygenase inhibition | 580,000 compounds, 1.1% hits | purified 12hLO, xylenol orange hydroperoxide absorbance | Potency, µM (top dose mostly 108 µM), for the others: top-dose activity change, negative = inhibition, actives largely listed as inhibitors | P18054; active means well fitted inhibition curve with a large enough effect; inconclusive means small, poorly fitted or top-dose-only effect, or another doubt; inactive means no such curve, though single readings can be large or run the other way; further: potency means the concentration at half of the fitted maximal effect; on the % scale 0 is the no-effect control and ±100 the full control effect
#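 Hydroperoxide product was detected by ferrous iron/xylenol orange as the 573 to 405 nm absorbance ratio. Arachidonic acid at 40 uM (final) was turned over for 30 min at room temperature by 150 nM human 12hLO, pH 7.0 Hepes buffer, after 15 min compound preincubation.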
# KCNH2 3.1 inh – inhibitors of human KCNH2 3.1 potassium channel isoform | U2OS KCNH2 3.1, thallium flux FluxOr; active compounds read low | 340,000 compounds, 0.95% hits | activity change, % (tested at about 1.8 µM);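 active means maximum activity change below -70%; inconclusive means maximum activity change from -70% to -50%; inactive means maximum activity change above -50%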;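 further: thallium influx rate constant from kinetic fluorescence after stimulation buffer; on the % scale 0 is the no-effect control and ±100 the full control effect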
#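 Measured as rate of thallium-driven FluxOr signal in transduced U2OS cells carrying the 3.1 channel, read kinetically for 2 min upon stimulation; values are rate constants scaled to DMSO control wells.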
# An asterisk follows results filed as active; ? = inconclusive; nt = not tested or not shown; [ ] = dose if it differs, or a comment.
SMILES,BCR signal inh,ClpP mod,hERG WT inh,LDHA inh,12-LOX inh,KCNH2 3.1 inh
CC(=O)c1c(N2CCN(Cc3ccccc3)CC2)[nH]c(-c2ccccc2)nc1=S,?,0.7%,-4.6,0.0,39.8µM*,3.5
C=CC(=O)N1C/C(=C/c2ccc(F)cc2)C(=O)/C(=C\c2ccc(F)cc2)C1,nt,-0.5%,-11.1,-6.0,7.94µM*,-20.6
C[C@H](CO)N1C[C@H](C)[C@@H](CN(C)C(=O)c2cnccn2)Oc2cc(C#CCC3CCCC3)ccc2S1(=O)=O,nt,1.1%,-2.0,6.7,35.5µM*,9.2
S=c1nc(-c2ccccc2)n(-c2ccccc2)[nH]1,0.2%,0.2%,2.1,-11.1,44.7µM*,-9.0
O=C(Nc1ccccc1)O[C@@H]1CO[C@H]2[C@@H]1OC[C@@H]2NC(=S)Nc1ccccc1,nt,nt,nt,nt,70.8µM*,nt
CCc1ccc2c(CSc3nncn3C(C)C)cc(=O)oc2c1,nt,nt,nt,2.8,?,nt
O=C(Nc1ccc(F)cc1)C1CCCN(C(=O)Cc2cccc3ccccc23)C1 (stereo not given),nt,nt,nt,13.1,-4.8%,nt
c1cncc(CNC2CCCc3ccccc32)c1 (stereo not given),-0.7%,-1.1%,-18.3,-6.9,0.0%,-99.1*
CC(C)(C)c1ccc(NC(=O)CSc2nnc(-c3n[nH]c4ccccc34)o2)cc1,?,31.6µM*,-3.6,-3.2,-31.9%,-3.5
COc1ccc(CCN2CCC(CNC(=O)c3cnn(-c4ccc(C)cc4)c3C3CCN(C(=O)OC(C)(C)C)CC3)CC2)cc1,nt,-1.9%,nt,-7.7,39.8µM*,nt
CCS(=O)(=O)NCC1(COc2ccccc2)C[C@@H](O)[C@@H](O)C1 (stereo not given in full),nt,nt,nt,nt,56.2µM*,nt
O=C(CN1CCN(C(=O)c2ccccc2-c2ncc(-c3ccccc3)o2)CC1)N1CCCCC1,nt,nt,nt,-3.7,35.0%,nt
Oc1cc(-n2cccn2)c(O)cc1-n1cccn1,?,28.2µM*,-1.5,21.2,?,11.6
COc1ccc(NC(=O)CCc2c[nH]c3ccccc23)cc1OC,nt,nt,nt,0.0,?,nt
CCOc1ccc2oc(C(=O)NCc3nc4ccccc4[nH]3)c(C)c2c1,-13.7%,35.5µM*,5.2,2.6,-6.2%,12.3
COc1ccc(-c2nc(CSCC(=O)NCCc3ccc(C)cc3)c(C)o2)cc1OC,nt,31.6µM*,nt,-0.7,5.5%,nt
COC(CNC(=O)c1ccc2nc3ccccc3c(=O)n2c1)OC,?,nt,-5.1,1.9,4.6%,15.8
CCc1ccc(CNCCNC(=O)c2ccco2)cc1,nt,nt,-0.2,2.0,-20.1%,4.7
O=C1c2ccccc2C(=O)N1CCc1nc(-c2ccccn2)no1,-9.7%,-0.1%,0.9,7.6,22.8%,-9.6
NC(=O)CC(NC(=O)c1ccc(Br)cc1)c1ccc(N2CCN(c3ccccc3)CC2)c([N+](=O)[O-])c1 (stereo not given),?,1.4%,0.4,-8.8,-11.9%,5.0
COC(=O)/C(=C\C(=O)c1ccc([N+](=O)[O-])cc1)Nc1ccc(OC)cc1,-1.0%,nt,-5.7,11.0,?,-77.2*
COC(=O)c1ccc2c(c1O)C(=O)c1ccccc1C2=O,?,-0.2%,12.1,14.2,6.0%,6.6
CCCCCc1cc(=O)oc2c(C(CCN3CCCC(C)C3)c3ccc(OC)cc3)c(OC)cc(OC)c12 (stereo not given),-0.2%,?,-114.7*,2.9,?,-91.4*
CCOCCSc1nc2c(c(=O)[nH]c(=O)n2C)n1CCC(C)C,nt,nt,nt,1.7,6.2%,nt
O=C(Cc1cccc(F)c1)N1CCC2(CC1)NC(=O)N(c1cccc(F)c1)N2,nt,nt,nt,nt,6.31µM*,nt
SMILES,BCR signal inh,ClpP mod,hERG WT inh,LDHA inh,12-LOX inh,KCNH2 3.1 inh
CCNC(=O)CN(CC)c1nc(C(F)(F)F)nc2ccccc12,nt,nt,nt,14.0,?,nt
O=C(c1ccc(Cl)cc1)N1CC2(CCN(Cc3ccc(Cl)cc3)C2)Cc2ccccc21 (stereo not given),nt,nt,nt,nt,2µM*,nt
COc1ccc(C(=O)NC2CC2)cc1OC1CCN(Cc2ccccc2O)CC1,-6.3%,0.7%,-20.6,-2.0,16.1%,-48.5
O=C(CSc1nc2ccccc2o1)Nc1ccc(O)cc1,nt,nt,nt,1.1,?,nt
COc1ccc(/C=N/S(=O)(=O)c2cccs2)cc1,11.0%,0.8%,-4.4,0.0,2.3%,12.3
COc1cccc(CN2CC(C(=O)NCCCc3ccncc3)CCC2=O)c1 (stereo not given),-5.2%,-2.6%,-7.2,-5.6,5.5%,-3.5
O=C(Nc1ccc([C@@H](O)[C@H]2COCC(=O)N2Cc2ccc(C(F)(F)F)cc2)cc1)C1CCCC1,nt,nt,nt,nt,0.9%,nt
CC(=O)NC1(C)CCN(Cc2ccccc2-c2ccc3c(ccn3C)c2)C1 (stereo not given),nt,nt,nt,nt,28.2µM*,nt
Cc1ccc(S(=O)(=O)NNc2c3ccccc3nc3ccc(Cl)cc23)cc1,nt,4.4%,-14.0,-1.5,25.1µM*,-1.6
O=C(COC(=O)c1cccnc1Cl)NCCC1=CCCCC1,3.0%,15.8µM*,-2.0,-2.5,-11.9%,-4.6
CC(=O)/C(=N/Nc1ccccc1)Sc1nnc(CCc2ccccc2)n1-c1ccccc1,-0.5%,nt,-6.1,-2.0,-9.4%,-90.2*
COc1ccc(C)c(-n2c(N)cc(=O)n(Cc3ccccc3)c2=O)c1,?,-5.1%,-10.3,-17.8,10.0%,-81.6*
Oc1ccccc1C=Nc1ccccc1-c1nc2ccccc2[nH]1,?,28.2µM*,-9.0,-2.9,-6.9%,1.0
c1csc(Cn2c(-c3cccs3)nc3ccccc32)c1,6.7%,31.6µM*,16.6,-2.5,0.0%,8.5
CC(C)CC(=O)N1CCC(N2CCN(C)CC2)CC1,nt,nt,nt,8.2,?,nt
Cc1ccc2nc(C)c(C(=O)N3CCN(S(=O)(=O)c4cc(F)ccc4F)CC3)cc2c1,nt,nt,nt,-1.3,-6.8%,nt
Cc1ccccc1COc1ccc2c(C)cc(=O)oc2c1,nt,nt,nt,-0.3,4.6%,nt
COC(C)(C)C#CC(=O)c1cccc2ccccc12,nt,nt,nt,3.9,?,nt
CCOCCCNCc1c(F)cccc1Cl,nt,nt,nt,-1.1,-3.3%,nt
Cc1cccc(C)c1NC(=O)CN1CCN(Cc2csc(-c3cccc(Br)c3)n2)CC1,nt,nt,nt,-3.6,?,nt
COCCN(Cc1cc(OC)c(OC)c(OC)c1)Cc1cc(=O)n2ccc(C)cc2n1,nt,nt,nt,11.1,?,nt
O=C(CN1CCN(c2ccc(F)cc2)CC1)N1N=C(c2cc3ccccc3o2)CC1c1ccco1 (stereo not given),nt,nt,nt,9.1,?,nt
